This is an account of results in PubChem BioAssay (NCATS).

Results filed as inconclusive are left out. Calls of active or inactive are those of the source. Calls come from the whole dose curve; as a rule, active = well fitted curve in the direction sought with a large enough effect; inconclusive = small, poorly fitted or top-dose-only effect, or another doubt; inactive = no such curve, though single readings can be large; an effect the other way counts as inactive or inconclusive.

Test [1] can be described thus: Cellular Toxicity (caspase-3) NIH 3T3 (AID 666).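 Note: caspase signal read after 16 h compound exposure.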 A digest of the protocol:
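Activity: caspase-3/7 induction, NIH 3T3 cells, 16 hr treatment at 37°C, luminescent Caspase-Glo detection; AC50 via Hill equation.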

The nature of test [2]: Cellular Toxicity (caspase-3) Renal Proximal Tubule (AID 667).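 Note: cells exposed to compound for 16 hours at 37 °C before detection.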 A digest of the protocol: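 Freshly isolated primary rat kidney proximal tubule cells, 1000/well, treated 16 hr at 37 °C, then Caspase-Glo 3/7 luminescence after 1 hr. Normalized to DMSO and 10 uM staurosporine; AC50 from Hill fit.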
A short description of test [3]: Cell Viability - LYMP2-001 (AID 921). Note: series mostly up to about 92 µM; nearly all actives have a fitted effect of over 70% in size. The method, boiled down:
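Human lymphoblastoid LYMP2-001 cells, 2500 per well, in complete medium, treated 24 h at 37 C. Viability from cellular ATP by CellTiter-Glo luminescence; AC50 from Hill-equation fits of qHTS concentration-response.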

Test [4] is described as follows: MultiTox-Fluor Cytotoxicity Assay - LYMP1-001 - Dead Cells (AID 946).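 Note: cells exposed to compound for 16 h.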 A digest of the protocol:
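LYMP1-001 lymphoblastoid cells (2500/well) treated 16 h at 37 C. Dead-cell protease cleavage of bis-AAF-R110 read at Ex/Em 485/520. Normalized to DMSO and 15 uM tetraoctylammonium bromide; AC50 from Hill fits.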

A short description of test [5]: MultiTox-Fluor Cytotoxicity Assay - LYMP1-001 - Live Cells (AID 947).
Test [6] in a line: Cell Viability - LYMP1-002 - Assay at 16 hr (AID 948). A digest of the protocol: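 LYMP1-002 human lymphoblastoid cells, 2500/well, were treated with compounds for 16 hr at 37 C in complete medium. Viability was read as intracellular ATP by CellTiter-Glo luminescence, and AC50 was derived from a Hill fit to concentration-response data.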
For test [7], the target named is Cytochrome P450 3A4 (Homo sapiens) (UniProt P08684). Description: qHTS Assay for Inhibitors and Substrates of Cytochrome P450 3A4 (AID 884). Note: nearly all actives have a fitted effect of over 50% in size. Note: potency is the fitted concentration of half-maximal effect. A digest of the protocol: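 Luminescent readout of luciferin produced by CYP3A4 (20 nM) dealkylation of Luciferin-PPXE, 25 uM (its KM). NADPH-driven reaction ran 60 min at RT after 10 min compound preincubation; data scaled to 57 uM ketoconazole as 100% inhibition.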
Sequence of Cytochrome P450 3A4 (Homo sapiens) (P08684 whole entry, looked up): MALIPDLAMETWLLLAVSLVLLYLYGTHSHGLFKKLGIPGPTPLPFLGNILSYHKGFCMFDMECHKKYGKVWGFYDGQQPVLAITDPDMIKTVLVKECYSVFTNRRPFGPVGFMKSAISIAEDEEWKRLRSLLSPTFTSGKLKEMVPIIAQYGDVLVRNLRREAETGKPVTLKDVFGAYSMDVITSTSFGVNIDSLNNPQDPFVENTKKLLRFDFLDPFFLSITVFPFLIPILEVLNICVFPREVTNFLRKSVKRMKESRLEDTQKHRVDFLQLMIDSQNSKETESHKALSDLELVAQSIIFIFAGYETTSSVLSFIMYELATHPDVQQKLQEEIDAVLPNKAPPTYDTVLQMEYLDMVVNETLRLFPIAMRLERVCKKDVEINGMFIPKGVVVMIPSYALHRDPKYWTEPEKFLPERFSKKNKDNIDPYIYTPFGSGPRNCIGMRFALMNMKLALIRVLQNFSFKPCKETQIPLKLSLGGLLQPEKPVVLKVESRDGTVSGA
On the technique in general: Quantitative high-throughput screening tests each substance at several concentrations.

Test [8] in a line: Confirmation and Secondary Assay for Modulators of Hemoglobin Beta Chain Splicing at IVS2 654 locus (AID 910).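 Note: HeLa cells stably carrying EGFP split by mutant beta-globin IVS2-654 intron; per-well total GFP intensity by laser scanning cytometry after 2-day treatment.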 A digest of the protocol:
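Readout: per-well total peak green fluorescence (488 nm ex, 500–520 nm em) from objects 5–250 µm, reflecting correct splicing of an EGFP-654 reporter. Compounds were applied for 2 days at 37 °C to overnight-plated HeLa EGFP-654 cells; controls were DMSO and 500 nM IVS2-654 PNA.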

The nature of test [9]: Confirmation and Secondary Assay for Modulators of Hemoglobin Beta Chain Splicing at IVS2 705 locus (AID 930).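 Note: HeLa cells stably expressing the EGFP-705 splicing reporter; GFP fluorescence per well restored by corrected splicing of the IVS2-705 intron in EGFP; series mostly up to about 46 µM.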 A digest of the protocol: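 Splice-correction reporter: EGFP cDNA split by beta-globin intron 2 bearing the 705 mutation, stably in HeLa. Compound incubation 2 days, 37C; fluorescent objects 5-250 µm summed per well.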
The target in test [10] is Guanine nucleotide-binding protein G(i) subunit alpha-1 (Homo sapiens) (UniProt P63096). Briefly: qHTS Assay for Inhibitors of RGS12 GoLoco Motif Activity (Green Fluorophore) (AID 879).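 Note: negative values mean loss of peptide binding seen as reduced polarization.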 The method, boiled down: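 A drop in FITC polarization marked displacement of the FITC-tagged RGS12 GoLoco peptide (10 nM) from Gαi1 (50 nM). Compounds were incubated 10 min at room temperature in Tris pH 7.5 buffer containing 150 mM NaCl, 0.1 mM GDP and 0.05% NP40; unlabeled peptide titration served as control.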
Sequence of Guanine nucleotide-binding protein G(i) subunit alpha-1 (Homo sapiens) (P63096 whole entry, looked up): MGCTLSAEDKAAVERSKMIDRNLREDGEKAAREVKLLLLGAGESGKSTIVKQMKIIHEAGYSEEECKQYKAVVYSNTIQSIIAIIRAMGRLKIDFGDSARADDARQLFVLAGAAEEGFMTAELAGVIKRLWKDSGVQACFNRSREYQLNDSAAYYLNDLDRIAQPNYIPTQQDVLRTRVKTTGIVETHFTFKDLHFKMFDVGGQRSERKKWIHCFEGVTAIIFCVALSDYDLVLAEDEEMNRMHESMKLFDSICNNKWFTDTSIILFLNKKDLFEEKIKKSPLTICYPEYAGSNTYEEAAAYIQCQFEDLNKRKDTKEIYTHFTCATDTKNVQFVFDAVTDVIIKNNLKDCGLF

Test [11] addresses Cytochrome P450 2C9 (Homo sapiens) (UniProt P11712). Description: qHTS Assay for Inhibitors and Substrates of Cytochrome P450 2C9 (AID 883). Note: nearly all actives have a fitted effect of over 60% in size. Note: potency is the fitted concentration of half-maximal effect. A digest of the protocol:
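Luminescent read-out of deoxyluciferin hydroxylation, normalized to 57uM sulphaphenazole (AC100). Reaction: 10nM enzyme, 100uM Luciferin-H (equal to KM), 25mM KPO4, 10 min compound preincubation, then 60 min with NADPH regeneration, both at 37C.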

Test [12] has as its target Cytochrome P450 2C19 (Homo sapiens) (UniProt P33261). Briefly: qHTS Assay for Inhibitors and Substrates of Cytochrome P450 2C19 (AID 899). Note: nearly all actives have a fitted effect of over 60% in size. Note: potency is the fitted concentration of half-maximal effect. A digest of the protocol:
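Luminescence readout of luciferin formed from 10uM Luciferin-H EGE (KM level) by 5 nM CYP2C19 in 50mM KPO4. 60 min NADPH-driven reaction at 37C after 10 min compound preincubation; data scaled to 57uM ketoconazole inhibition.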

Test [13] in a line: qHTS Assay for Identification of Small Molecule Agonists for Thrombopoietin (TPO) Signaling Pathway (AID 917). A digest of the protocol: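 Stimulation at the TPO EC50 (26 pM final) was used to detect activators. Ba/F3 mouse cells bearing human TPO receptor and a luciferase reporter under the Glycoprotein IIb promoter were exposed to compounds for 24 hrs at 37 C.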
Test [14] has as its target Muscarinic acetylcholine receptor M1 (Rattus norvegicus) (UniProt P08482). Briefly: qHTS Assay for Antagonists of Acetylcholine Muscarinic M1 Receptor: Measurement of IP-One Response (AID 944). Note: nearly all actives have a fitted effect of over 75% in size. A digest of the protocol:
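Antagonism was measured as loss of carbachol-driven (EC80) IP1 accumulation in CHO cells carrying rat M1, using a homogeneous IP-One TR-FRET kit read at 620 and 665 nm.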

In test [15] the target is Pyruvate kinase (Leishmania mexicana) (UniProt Q27686). Description: qHTS Validation Assay for Inhibitors of Leishmania Mexicana Pyruvate Kinase (AID 945). The method, boiled down:
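The enzyme is a highly purified E451W mutant of LmPYK used at 0.2 nM. It converts 0.5 mM PEP and 0.1 mM ADP over 1 h at room temperature; product ATP is quantified by luciferase luminescence relative to DMSO controls.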

Test [16] can be described thus: qHTS Assay for Identification of Small Molecule Antagonists for Thrombopoietin (TPO) Signaling Pathway (AID 918). Note: potency is the fitted concentration of half-maximal effect; nearly all actives have a fitted effect of over 60% in size. To be noted: TPO-dependent cell signaling reporter, antagonist mode. A digest of the protocol:
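Antagonist mode at EC50 TPO (26 pM) in IL-3-free medium; murine Ba/F3 cells with human TPO receptor and GPIIb-promoter luciferase, 24 hrs at 37 C before luminescent detection.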

For test [17], the target named is Cytochrome P450 2D6 (Homo sapiens) (UniProt P10635). Description: qHTS Assay for Inhibitors and Substrates of Cytochrome P450 2D6 (AID 891).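 Note: luciferin methyl ether substrate demethylated by CYP2D6 with NADPH regeneration; nearly all actives have a fitted effect of over 60% in size.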 The method, boiled down:
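Luminescent read-out of luciferin formed by 5 nM human CYP2D6 demethylating 30 uM Luciferin-ME EGE (Km level) over 60 min at room temperature after NADPH regeneration addition. Data normalized to full inhibition by 1.43 uM quinidine.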

Test [18] addresses Muscarinic acetylcholine receptor M1 (Rattus norvegicus) (UniProt P08482). Description: qHTS Assay for Antagonists of Acetylcholine Muscarinic M1 Receptor: Kinetic Measurement of Intracellular Calcium Response (AID 943).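 Note: Fluo-4 calcium signal as peak divided by basal fluorescence over 4 min; series mostly up to about 35 µM; nearly all actives have a fitted effect of over 75% in size.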 The method, boiled down:
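Quantitative HTS in CHO-M1 (rat receptor) cells: 10 min compound exposure ahead of 100 nM carbachol, Fluo-4 fluorescence followed 4 min, value expressed as peak-to-basal ratio.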

Sequence of Muscarinic acetylcholine receptor M1 (Rattus norvegicus) (P08482 whole entry, looked up): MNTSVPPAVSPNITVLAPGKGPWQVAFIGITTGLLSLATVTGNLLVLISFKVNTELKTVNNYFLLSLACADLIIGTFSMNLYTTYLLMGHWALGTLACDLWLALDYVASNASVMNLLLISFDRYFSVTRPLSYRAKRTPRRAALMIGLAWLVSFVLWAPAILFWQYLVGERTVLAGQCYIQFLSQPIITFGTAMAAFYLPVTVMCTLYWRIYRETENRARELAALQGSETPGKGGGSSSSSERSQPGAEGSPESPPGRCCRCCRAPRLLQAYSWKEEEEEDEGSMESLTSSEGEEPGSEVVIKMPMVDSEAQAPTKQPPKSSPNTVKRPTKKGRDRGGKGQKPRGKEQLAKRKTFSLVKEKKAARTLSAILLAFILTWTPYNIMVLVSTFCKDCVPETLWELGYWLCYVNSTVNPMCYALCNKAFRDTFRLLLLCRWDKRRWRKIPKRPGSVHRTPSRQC
Sequence of Cytochrome P450 2C19 (Homo sapiens) (P33261 whole entry, looked up): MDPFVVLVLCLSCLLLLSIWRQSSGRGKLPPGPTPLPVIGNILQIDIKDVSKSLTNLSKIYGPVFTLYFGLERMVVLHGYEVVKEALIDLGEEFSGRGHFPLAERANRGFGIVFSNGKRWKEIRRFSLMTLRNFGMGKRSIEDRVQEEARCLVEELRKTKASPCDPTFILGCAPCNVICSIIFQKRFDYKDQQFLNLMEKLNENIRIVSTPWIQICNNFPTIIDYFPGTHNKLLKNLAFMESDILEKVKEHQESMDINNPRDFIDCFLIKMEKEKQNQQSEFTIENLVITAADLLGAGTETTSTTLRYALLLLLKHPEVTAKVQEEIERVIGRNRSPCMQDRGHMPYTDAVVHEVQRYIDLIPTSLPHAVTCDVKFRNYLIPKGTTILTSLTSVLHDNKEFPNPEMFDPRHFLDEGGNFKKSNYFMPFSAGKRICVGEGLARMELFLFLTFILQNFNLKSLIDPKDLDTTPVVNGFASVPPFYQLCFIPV
Sequence of Pyruvate kinase (Leishmania mexicana) (Q27686 2-499 E452W): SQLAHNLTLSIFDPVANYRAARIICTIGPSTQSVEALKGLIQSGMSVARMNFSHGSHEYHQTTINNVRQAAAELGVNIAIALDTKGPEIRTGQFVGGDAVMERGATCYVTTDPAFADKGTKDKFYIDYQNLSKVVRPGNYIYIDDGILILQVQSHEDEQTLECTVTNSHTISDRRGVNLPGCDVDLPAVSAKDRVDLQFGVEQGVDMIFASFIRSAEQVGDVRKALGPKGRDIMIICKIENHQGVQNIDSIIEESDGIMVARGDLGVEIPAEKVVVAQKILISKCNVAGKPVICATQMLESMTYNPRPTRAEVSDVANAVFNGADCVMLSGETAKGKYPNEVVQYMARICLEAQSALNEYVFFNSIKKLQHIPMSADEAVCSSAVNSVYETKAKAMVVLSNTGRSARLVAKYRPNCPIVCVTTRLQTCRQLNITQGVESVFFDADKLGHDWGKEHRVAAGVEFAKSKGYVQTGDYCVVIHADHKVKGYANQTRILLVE
Sequence of Cytochrome P450 2C9 (Homo sapiens) (P11712 whole entry, looked up): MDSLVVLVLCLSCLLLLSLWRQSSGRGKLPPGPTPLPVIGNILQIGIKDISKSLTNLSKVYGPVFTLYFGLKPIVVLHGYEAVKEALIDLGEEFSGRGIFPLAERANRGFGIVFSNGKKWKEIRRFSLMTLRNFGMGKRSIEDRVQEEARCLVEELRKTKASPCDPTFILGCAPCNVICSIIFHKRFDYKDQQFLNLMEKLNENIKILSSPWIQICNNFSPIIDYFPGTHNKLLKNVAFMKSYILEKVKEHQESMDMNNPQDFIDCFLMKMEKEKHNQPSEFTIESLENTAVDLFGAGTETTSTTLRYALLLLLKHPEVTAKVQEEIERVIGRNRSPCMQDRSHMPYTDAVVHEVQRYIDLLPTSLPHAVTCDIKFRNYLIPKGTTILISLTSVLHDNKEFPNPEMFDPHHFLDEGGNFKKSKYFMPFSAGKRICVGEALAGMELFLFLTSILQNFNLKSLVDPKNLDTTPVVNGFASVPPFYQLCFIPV
Sequence of Cytochrome P450 2D6 (Homo sapiens) (P10635 whole entry, looked up): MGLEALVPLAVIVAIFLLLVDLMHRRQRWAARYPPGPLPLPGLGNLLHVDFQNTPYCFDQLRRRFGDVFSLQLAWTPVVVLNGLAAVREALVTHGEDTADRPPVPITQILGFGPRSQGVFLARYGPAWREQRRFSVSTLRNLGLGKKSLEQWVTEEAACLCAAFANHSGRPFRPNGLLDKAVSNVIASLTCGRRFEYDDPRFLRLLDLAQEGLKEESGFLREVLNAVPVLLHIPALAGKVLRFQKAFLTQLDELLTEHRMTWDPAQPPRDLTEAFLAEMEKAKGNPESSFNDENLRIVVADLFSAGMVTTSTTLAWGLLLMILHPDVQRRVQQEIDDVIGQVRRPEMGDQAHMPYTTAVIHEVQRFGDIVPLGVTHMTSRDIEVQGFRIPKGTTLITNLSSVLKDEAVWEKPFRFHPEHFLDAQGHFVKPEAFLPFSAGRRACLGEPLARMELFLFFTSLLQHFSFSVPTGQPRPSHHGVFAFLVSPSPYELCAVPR

In the case of `CC(C)(O)C(=O)Nc1ccc([N+](=O)[O-])c(C(F)(F)F)c1`, the result in test [1], in test [2] and in [4] was inactive. Further, the Potency result in [3], in test [5] and in test [6] was “inactive” each time.
On to `Nc1ccc(Cl)cc1N`, for which the outcome in test [1], in test [2] and in test [4] was inactive. The Potency entry in [5] and in test [6] was “inactive” each time.
As for `C=CC(=O)NCNC(=O)C=C`, the result in [1], in test [2] and in test [4] was inactive. For the same compound, the Potency entry in test [7], in test [3], in test [5] and in [6] was “inactive” throughout.
Consider `Nc1ccc([N+](=O)[O-])cc1`, for which the result in [1], in test [2] and in test [4] was inactive. Moreover, the Potency result in [7], in [3], in test [5] and in test [6] was “inactive” in each case.
For the compound `COC(C)(C)CCCC(C)C/C=C/C(C)=C/C(=O)OC(C)C` (stereo unspecified), the call in [1], in [2], in [9] and in [4] was inactive. The Potency result in [8], in test [3], in test [5] and in [6] was “inactive” in each case.
As for `O=[N+]([O-])c1c(Cl)c(Cl)cc(Cl)c1Cl`, the call in test [1], in test [2] and in [4] was inactive. Further, the Potency entry in [7], in test [3], in test [5] and in test [6] was “inactive” in each case.
Turning to `O=[N+]([O-])c1cc([N+](=O)[O-])c2ccccc2c1`, the compound was called inactive in [1], in test [2] and in [4]. Also, the Potency entry in test [7], in [3], in [5] and in test [6] was “inactive” throughout.
For the compound `c1cc2ccc3cccc4ccc(c1)c2c34`, the outcome in test [1], in test [2] and in test [4] was inactive. The Potency entry in [3], in test [5] and in test [6] was “inactive” each time.
For `Cc1nccc2c1[nH]c1ccccc12`, the outcome in [10], in test [13], in [9] and in test [15] was inactive. The Potency result in test [11], in test [12], in test [8] and in [14] was “inactive” throughout. For the same compound, the Potency in test [7] was 3.98 µM (active).
On to `CCCCOC(=O)c1ccccc1C(=O)OCc1ccccc1`, for which the outcome in test [1], in [2] and in test [4] was inactive. Also, the Potency result in [3], in [5] and in test [6] was “inactive” throughout.
For the compound `OCCCBr`, the compound was called inactive in test [1], in [2] and in test [4]. Besides, the Potency entry in test [7], in test [3] and in [6] was “inactive” throughout.
On to `Cc1nc(-c2ccc(-c3ccc(C(=O)N4CCc5cc6c(cc54)C4(CCN(C)CC4)CO6)cc3)c(C)c2)no1`, for which the outcome in test [10] and in test [15] was inactive. Besides, the Potency was 7.94 µM (active) in test [11], 3.98 µM (active) in test [12] and 12.6 µM (active) in test [16].
Consider `COc1ccc(C(c2ccc(OC)cc2)C(Cl)(Cl)Cl)cc1`, for which the call in [1], in test [2], in [9] and in test [4] was inactive. Also, the Potency entry in [7], in test [8], in test [3], in test [5] and in [6] was “inactive” each time.
For `CC(=O)NCCc1c[nH]c2ccccc12`, the compound was classed as inactive in test [10], in [13] and in test [15]. For the same compound, the Potency entry in [11], in test [17], in test [12], in [18] and in test [14] was “inactive” each time.
